Hits are enriched below; roughly 6.1% of the tested compounds scored in any of these assays.
D1 antagonist: blocks dopamine activation of the human D1 receptor | P21728 | HEK293 TREx D1 cells, calcium flux, dopamine EC80; active compounds read low | activity change, negative = inhibition, % at 10 µM | actives 3.2% (n = 360,000); in the data active = activity change below about -30%; note: % is set by controls: 0 for no effect and ±100 for the full control effect
Target sequence (P21728 whole entry, looked up): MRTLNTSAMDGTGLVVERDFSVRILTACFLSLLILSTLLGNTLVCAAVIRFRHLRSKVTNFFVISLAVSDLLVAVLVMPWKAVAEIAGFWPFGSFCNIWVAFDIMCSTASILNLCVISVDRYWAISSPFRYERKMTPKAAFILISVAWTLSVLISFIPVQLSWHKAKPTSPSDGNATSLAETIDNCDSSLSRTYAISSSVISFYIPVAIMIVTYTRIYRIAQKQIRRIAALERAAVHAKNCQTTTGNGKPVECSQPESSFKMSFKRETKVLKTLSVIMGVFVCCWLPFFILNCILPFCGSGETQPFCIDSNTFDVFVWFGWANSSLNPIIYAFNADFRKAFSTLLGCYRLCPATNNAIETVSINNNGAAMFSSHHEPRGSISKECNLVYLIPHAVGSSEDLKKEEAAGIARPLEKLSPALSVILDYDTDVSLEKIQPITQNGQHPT
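Inducible Hek293 Trex D1 cells (tetracycline, overnight, 30 C). Calcium dye 30–90 min RT. Antagonist mode: EC80 dopamine added after 180 s compound read.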
D1 PAM: human D1 dopamine receptor positive modulation | actives 0.036% (n = 360,000) | HEK293 TREx D1 cells, calcium flux, dopamine EC20 potentiation | potentiation, % at 10 µM | P21728; in the data active = potentiation above about 30%; note: 0% is about no effect
D3 antag: blocks the human D3 dopamine receptor; P35462; D3R cells, DiscoveRx beta-arrestin luminescence, antagonist mode; active compounds read low; max response, negative = inhibition, %; actives 2.5% (n = 360,000); AID 652054; in the data active = max response below about -50%; inconclusive = no clear call, values can overlap the other calls; note: % is set by controls: 0 for no effect and ±100 for the full control effect
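Cells plated overnight at 1500 cells/well, then exposed to library compounds with dopamine controls for 90 minutes at 37 degrees C. DiscoveRx reagent added for 30–60 minutes at room temperature; luminescence read, quantitative HTS format.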
D1 ag: agonists of human D1 dopamine receptor. P21728. HEK293 T-REx D1 cells, calcium flux, agonist mode. activation, % at 2 µM. actives 1% (n = 360,000). AID 504660; in the data active = activation above about 30%; note: 0% is about no effect
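Agonism was scored from calcium flux recorded over 180 s (1 read/s) after pintool compound addition, following a 10-cycle baseline. Cells were inducible force-coupled HEK293 TREx D1, plated overnight at 30 C and loaded with no-wash calcium dye.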
D3 ag: D3 dopamine receptor (human) agonism; P35462; D3R DiscoveRx beta-arrestin cells, luminescence, 90 min; max activation, %; actives 0.58% (n = 410,000); in the data active = max activation above about 30%; note: 0% is about no effect
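Cells at 1500/well, incubated overnight, then treated with pinned compounds (dopamine as control) for 90 min at 37 degrees C. DiscoveRx reagent added for 30 - 60 minutes at room temperature; luminescence read.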
* hit, by the source's call; ? = inconclusive; . = no result given; ! = not active in a repeat.

SMILES	D1 antagonist	D1 PAM	D3 antag	D1 ag	D3 ag
CCN1CCN(CC(O)COCC2COc3ccccc3O2)CC1 (stereo unspecified)	2.3	2.0	-11.6	-1.7	-3.9
CCN(CC)C(=O)Cn1c(=O)n(-c2ccc(Cl)c(Cl)c2)c(=O)c2c(C)c(C(=O)N(CC)CC)sc21	11.8	-0.5	.	-1.3	2.4
COc1ccc(-c2[nH][nH]c(=O)c2NC(=O)c2ccccc2Br)cc1	.	.	-53.4*	.	-5.6
COCCCNC(=O)CN1C(=O)c2cccnc2Sc2ccccc21	-11.3	-6.0	.	0.2	1.5
O=C(c1cnc2sccn2c1=O)N1CCCc2ccccc21	13.2	-7.5	-52.1*	3.9	-5.0
CC(=O)c1ccc(NC(=O)C2CCCN(S(=O)(=O)c3cn(C)cn3)C2)cc1 (stereo unspecified)	2.5	-1.1	.	0.2	1.9
O=C(Nc1ccccc1F)C(Cc1ccccc1)N1Cc2ccccc2C1=O (stereo unspecified)	7.0	-0.7	.	0.1	-14.1
Cc1cc2nc(-c3cccc(NC(=O)COc4ccc(C(C)C)cc4)c3)oc2cc1C	4.8	-2.5	.	-0.6	2.5
CCN1CCc2nc(SCC(=O)Nc3ccc(OC)cc3)c(C#N)cc2C1	5.3	-0.6	-70.1*	0.2	9.4
Cc1cc2nn(-c3ccc(F)cc3)nc2cc1NC(=O)c1cccc([N+](=O)[O-])c1C	1.7	-3.1	.	0.0	5.2
C=CCNc1nc(NCCOC)c2sc(-c3ccccc3)cc2n1	.	.	-22.8	.	-11.0
CCN(CC)c1ccc(NC(=O)c2cnc3c(-c4ccccc4)c(C)nn3c2C)c(C)c1	5.7	-6.9	.	2.3	-4.4
Cn1cc(C(=O)NCCc2ccc(Cl)cc2)c(=O)c2cc(S(=O)(=O)N3CCOCC3)ccc21	-1.0	-0.2	.	-0.1	-4.3
CCOC(=O)CSc1nc2ccc(NC(=O)COc3ccccc3)cc2s1	-35.7*	-2.0	.	10.2	-4.5
CSc1ncc(C(=O)Nc2cc(C)cc(C)c2)c(-c2ccccc2)n1	10.0	-0.7	.	0.4	-11.7
O=C(NCc1cccs1)c1ccc(CSc2nc3ccncc3n2Cc2ccccc2F)cc1	-16.1	-1.6	.	17.4	-20.2
Cc1ccc(C2C(C(=O)c3ccco3)=C(O)C(=O)N2c2nnc(C)s2)cc1 (stereo unspecified)	-4.9	14.3	10.8	18.5	1.0
CCOC(=O)C1(CCOc2ccccc2)CCN(Cc2ccc3c(c2)OCCO3)CC1	-43.5*	-2.1	-56.1*	3.1	0.0
C=Cc1ncc(OC)c2c1[nH]c1ccccc12	-55.2*	-5.7	-8.3	3.8	1.1
CSc1ncc(C(=O)N2CCN(c3cccc(C(F)(F)F)c3)CC2)c(C)n1	-5.9	-1.1	.	1.1	-4.7
CCN(CC)S(=O)(=O)c1ccc(NC(=S)NC(=O)C(C)C)cc1	-2.6	-0.7	-6.7	23.5	0.0
Cc1nn(-c2ccccc2)c2[nH]c(=O)c(CNCC3CCCO3)cc12 (stereo unspecified)	5.1	-4.2	-82.5*	1.2	-8.2
COc1ccccc1Oc1ccc(S(=O)(=O)NCc2ccccn2)cc1	-54.3*	-8.2	-78.9*	13.9	15.2
COc1ccc(NC(=S)N(CCCN2CCOCC2)C(C)c2cc3cccc(OC)c3o2)cc1 (stereo unspecified)	16.8	-9.2	-12.9	1.5	-7.4
CCOC(=O)c1c(SCC(=O)Nc2nc3ccc(C)cc3s2)nc(=O)[nH]c1C	.	1.9	.	0.2	0.8
SMILES	D1 antagonist	D1 PAM	D3 antag	D1 ag	D3 ag
O=C(Nc1ccn(CCCNCc2ccccn2)c(=O)n1)OCc1ccccc1	.	.	-11.4	.	-11.1
COc1ccc(C2c3c(n(C)c4ccccc34)C(=O)N2CC(=O)Nc2ccc(Cl)cc2)cc1 (stereo unspecified)	-1.0	-1.9	.	2.3	-17.8
O=C(NCc1ccc(F)cc1Cl)c1cc(=O)[nH]c2ccc(S(=O)(=O)N3CCCCC3)cc12	-9.9	-0.1	.	-0.2	1.7
CC(C)Cc1nn2c(=O)cc(COC(=O)c3ccc(NC(=O)CCc4ccccc4)cc3)nc2s1	3.8	-0.1	.	2.0	-4.3
CCOCCc1nnc(NC(=O)C(=O)c2cc(C)n(-c3ccc(C)c(C)c3)c2C)s1	0.1	-1.2	.	2.0	1.6
CN1c2ccccc2C(O)=C(C(=S)Nc2ccccc2)S1(=O)=O	-3.0	-2.3	-85.5*	1.2	-1.4
CC(=O)c1ccc(OCC(=O)N2CCCCC2)cc1	.	.	.	.	-5.5
COc1ccc(CNC(=O)CN2C(=O)NC3(CCCCCC3)C2=O)cc1OC	-8.6	3.1	25.8	-4.4	-0.4
CC(C)(C)C1CCC(OCC(O)CN2CCCC2)CC1 (stereo unspecified)	8.8	4.8	2.6	33.2*	-8.5
CC(C)(C)OC(=O)NCc1ccc(NC(=O)c2nc[nH]c2C(=O)NCCNC(=O)c2[nH]cnc2C(=O)Nc2ccc(CNC(=O)OC(C)(C)C)cc2)cc1	.	.	75.8	.	42.1*
CCN1C(=NCCc2c[nH]c3ccccc23)N[C@@H](c2ccccc2)C(C(=O)OC)=C1C	-8.8	-3.6	.	48.8*!	.
COc1ccc(C(=O)COC(=O)C(C(C)C)N2C(=O)C3C4C=CC(C4)C3C2=O)cc1 (stereo unspecified)	-58.8*	2.3	-6.6	3.1	-6.8
Cc1cccc(OCCC(=O)Nc2ccc(F)c(F)c2)c1	-37.5*	-5.8	-7.6	9.1	-18.2
COc1ccc(C(O)(CC(C)C)C(CN2CCOCC2)c2ccccc2)cc1 (stereo unspecified)	-7.0	1.3	-23.5	4.3	88.3*
O=C(CSc1nnc(-c2cccs2)n1-c1ccccc1)N1CCCc2ccccc21	3.9	-5.0	-20.9	3.6	-2.1
Nc1nc(CN2CCN(Cc3ccccc3)CC2)nc(Nc2ccc3c(c2)OCCO3)n1	-6.0	-6.4	-59.4*	1.3	-0.3
COCCNC(=O)Nc1cc(C(=O)NCc2ccc(C(C)C)cc2)ccc1N1CCCC1	12.5	0.2	.	0.5	4.0
C/C(=N\NC(N)=O)c1cc(Cl)cc(Cl)c1O	2.4	-8.2	-81.8*	1.4	-26.3
COc1ccccc1NC(=O)c1c(NC(=O)COc2ccccc2)sc2c1CCCCC2	4.1	-1.8	.	0.4	-8.0
O=C(NCCN1CCC(n2c(=O)[nH]c3ccccc32)CC1)c1ccc(F)cc1	.	.	-79.2*	.	-17.1
COc1ccc(-c2cc(C)no2)cc1S(=O)(=O)Nc1c(C)cc(C)cc1C	8.6	-1.6	.	3.2	-8.7
Cc1ccc(CNC(=O)c2cnc3c(-c4ccc(F)cc4)c(C)nn3c2C)o1	-42.8*	-8.6	.	1.7	6.5
O=C(CSc1nnc(-c2ccncc2)n1-c1ccccc1)NCC1CCCO1 (stereo unspecified)	-50.7*	-8.2	5.5	2.6	3.4
CCOC(=O)c1cc2c(C)n(-c3ccc(N(C)C)cc3)c(C)c2cc(C(=O)OCC)c1=O	9.1	17.9	27.6	2.8	56.9*
C=C(C)CN1CCN(c2c(CCC#N)c(C)c(C#N)c3nc4ccccc4n23)CC1	-38.5*	-1.9	6.5	-0.8	5.5

From PubChem BioAssay
